# From PubChem BioAssay
# Not all results are given here.
# aSyn 5UTR act – Activators via SNCA 5'UTR binding, MLPCN; activity score, % (tested at 7.5 µM), hits read low; 7.1% of 300,000 active; AID 1814; alpha-synuclein 5'UTR reporter, activators screen; in the data active = activity score below about -60%
# Starred values were filed as active, the others as inactive.
SMILES,aSyn 5UTR act
COc1ccc(-c2ccc(SCC(=O)NCc3ccco3)nn2)cc1,-78.4*
O=[N+]([O-])c1nn(-c2ccc3c(c2)OCCO3)n(O)c1=NCc1ccc(F)cc1,-123.9*
Cc1ccsc1/C=N\NC(=O)c1n[nH]c2c1CCC2,68.6
COc1ccc(OC)c(Cc2nnc(CCC(=O)N3CCCCC3c3nccs3)o2)c1 (centres undefined),-115.9*
COCc1cc(C)nc2sc(C(=O)Nc3nccs3)c(N)c12,-120.9*
O=C(CSc1ccccc1)Nc1ccc(-c2nc3ccccc3[nH]2)cc1,-170.9*
CCCc1ccc(-c2cc(C(=O)NCCc3ccc(S(N)(=O)=O)cc3)c3ccccc3n2)cc1,-115.4*
Cc1oc2cc3oc(=O)cc(C)c3cc2c1C,-87.5*
Cc1ccc2nc(N(CCCN(C)C)C(=O)c3ccc4ncsc4c3)sc2c1,-83.5*
CCOc1cccc2sc(NC(=O)c3ccc(Br)s3)nc12,-81.2*
Cc1cc(Nc2ccc(C)c(Cl)c2)nc(N2CCOCC2)n1,-69.9*
FC(F)(F)c1cc(Cl)c2nc(-c3ccccc3)cn2c1,-79.6*
O=c1nc(/C=C/c2ccc(O)c(O)c2)oc2ccccc12,-159.0*
Cc1ccc(C(=O)Nc2cccc(Oc3ccccc3)c2)o1,-125.7*
Cc1nc2ccc(-c3nc4ccccc4[nH]3)cc2[nH]1,-120.3*
Cc1nn(C)c(C)c1CNC(=O)Nc1ccc2c(c1)OCO2,-72.1*
FC(F)(F)c1cccc(-c2nc(-c3ccncc3)no2)c1,-191.0*
Cc1cc2ccccn2c1C(=O)c1ccc([N+](=O)[O-])o1,-147.3*
Cc1ccc2nc(Nc3nc(CSc4nc5ccccc5s4)cc(=O)[nH]3)nc(C)c2c1,61.3
COc1ccc(NC(=O)n2ncc3cc(Cl)ccc32)cc1OC,-142.5*
C=CCn1c(C)cc(C(=O)CSc2nc3ccccc3o2)c1C,-136.5*
COc1ccccc1-c1nc(-c2ccc(Br)o2)no1,-95.3*
CCc1nnc(NC(=O)c2cc(C)oc2C)s1,-88.2*
CC(C)(C)C(=O)NC(=S)Nc1ccc(F)cc1,-84.2*
CCOc1cc(C)c(S(=O)(=O)Nc2ccc3cn[nH]c3c2)cc1C,-73.7*
SMILES,aSyn 5UTR act
O=C(N/N=C/c1sc(N2CCOCC2)nc1-c1ccccc1)c1cccc(S(=O)(=O)N2CCCC2)c1,98.9
Cc1cccnc1NC(=O)c1ccc2c(c1)OCCO2,-172.3*
CCOC(=O)c1c(NC(=O)CSc2nc3ccccc3[nH]2)sc2c1CC(C)(C)NC2(C)C,-100.9*
O=C(N/N=C\c1ccc(Cl)s1)C1COc2ccccc2O1 (centres undefined),-66.7*
Cc1ccc2oc(C(=O)NCCCN3CCOCC3)c(C)c2c1,-95.4*
N=c1n(CCN2CCOCC2)c2ccccc2n1CC(=O)c1ccc(Cl)c(Cl)c1,-66.0*
Cc1c(N)ccc(-n2nc3ccccc3n2)c1C,-64.6*
N#Cc1ccc(NC(=O)Nc2ccc(Oc3ccc(NC(=O)Nc4ccc(C#N)cc4)cc3)cc2)cc1,73.7
Cn1c2ccccc2c(=O)c2cc(C#CC3(O)CCCCC3)ccc21,76.9
O=C(NNC(=O)c1ccccc1O)c1cc2ccccc2o1,-86.0*
CC(CCc1ccccc1)NC(=O)C(=O)Nc1ccccc1 (centres undefined),-148.7*
CC(C)(C)C(=O)Nc1sc2c(c1C#N)CCCCC2,-78.0*
Cc1ccc(NC(=O)Cn2nnc3ccccc32)cc1,-176.0*
CCCN(CCC)CCNC(=O)c1cc2c(=O)n(CC)c3ccccc3c2s1,-173.7*
COc1cccc(NC(=S)Nc2cc(C(=O)O)ccc2N2CC3CC(C2)c2cccc(=O)n2C3)c1 (centres undefined),-94.8*
COc1ccc(CN=C2Nc3ccccc3CS2)cc1,-84.7*
Clc1ccc(CSc2ncccn2)cc1,-80.0*
O=C(Nc1nc2c(Cl)ccc(Cl)c2s1)c1ccco1,-183.8*
O=C(N/N=C/c1cc2c(cc1Br)OCO2)c1ccccn1,-186.4*
C/C(=N\NC(=O)c1cc(-c2cccs2)nc2ccccc12)c1ccccn1,79.3
O=C(NC(=S)Nc1ccccc1)c1cccs1,-147.2*
c1ccc(-n2ncc3c(NCCCN4CCOCC4)ncnc32)cc1,-96.7*
CN(C)CCCN(C(=O)c1ccc2c(c1)CCCC2)c1nc2ccc(Cl)cc2s1,-69.8*
O=c1[nH]c(-c2ccc(O)cc2)nc2scc(-c3cccs3)c12,-137.7*
CC(C)c1ccc(/C=C2\SC(=O)N(CC(=O)NCCCn3ccnc3)C2=O)cc1,-109.9*
SMILES,aSyn 5UTR act
CN1CCC(Oc2ccc(Sc3ccccc3)cc2)CC1,-76.8*
O=C(CCCc1ccccc1)Nc1cccc([N+](=O)[O-])c1,-161.1*
CN(C)c1ccc(/C=N/N=C/c2ccccc2O)cc1,-171.1*
COc1ccc(NC(=O)Nc2nccs2)cc1,-93.9*
Cn1c(=O)c(C(=O)NC2CCCCCC2)c(O)c2ccccc21,-71.7*
Nc1nnc(/C=C/c2ccccc2Cl)s1,-81.3*
Cc1cc(C(=O)COC(=O)C2=COCCO2)c(C)n1-c1ccc2c(c1)OCO2,-134.3*
Cc1cc2nc(-c3ccc(SCC(=O)Nc4ccc(S(=O)(=O)N5CCCC5)cc4)nc3)[nH]c2cc1C,-147.1*
Cc1cc2n(n1)C(c1ccc(N(C)C)cc1)Nc1ccccc1-2 (centres undefined),-155.9*
CC(=O)c1ccc(NC(=O)c2cc3ccccc3o2)cc1,-128.3*
C=CCOc1nc(-c2ccccc2Cl)nc2ccccc12,72.1
COc1ccccc1NC(=O)Nc1ccc(CC#N)cc1,-115.4*
O=C(NCc1cccs1)c1cc2c(s1)CCCC2,-142.1*
CCc1ccc(NC(=O)c2noc3c2CCCCC3)cc1,-182.4*
CCOc1ccc(-c2ccc(SCC(=O)NC3CCCCC3)nn2)cc1,-68.9*
CC(=O)Nc1ccc(SCC(=O)c2cc(C)n(C)c2C)cc1,-68.9*
Cc1ccc(NC(=O)Cc2ccc(F)cc2)cc1,-81.0*
Cc1ccsc1C(=O)OCc1csc(-c2ccccc2)n1,-99.0*
COc1cccc(C(=O)Nc2ccc3c(c2)C(=O)c2ccccc2C3=O)c1,-163.7*
COC(=O)c1ccc(COc2ccc(C)cc2[N+](=O)[O-])o1,-129.9*
CSc1ccccc1NC(=O)c1cc2ncc(Br)cn2n1,-181.7*
Cc1ccc(CNc2ccc(Cl)cc2[N+](=O)[O-])cc1,-76.1*
COc1cc(NC(=O)c2csc3c2CCCC3)ncn1,-152.9*
COc1ccc(OC)c(CNc2ccc3c(c2)CCC3)c1,-117.6*
Nc1ncc(Br)cc1N=Cc1ccccc1,-197.2*
SMILES,aSyn 5UTR act
O=C(Nc1ccc(CN2CCOCC2)cc1)c1cccs1,-145.2*
Cc1ccc2sc(N(CCCN(C)C)C(=O)c3ccc(S(=O)(=O)N(C)Cc4ccccc4)cc3)nc2c1C,-72.8*
O=C(Nc1ccccc1Cl)C1Cc2ccccc2O/C1=N\O (centres undefined),-88.4*
CC1Oc2ccccc2C=C1/C=N/NC(=O)c1ccccc1 (centres undefined),-159.1*
O=C(Cc1ccc2c(c1)CCCC2)Nc1ccc2ccccc2c1,-160.5*
O=C(Nc1nc(-c2cccs2)cs1)c1ccc(Cl)s1,-146.5*
O=C(CNc1ccccc1)Nc1ccc(F)cc1,-118.3*
Cc1ccc(SCc2ccc(C(=O)Nc3nccs3)o2)cc1,-78.5*
COc1cc(C=O)ccc1OCc1ccccc1Br,-201.5*
Cc1ccc(N/N=C2\CS(=O)(=O)N(C)c3ccsc32)cc1,-149.3*
CC1CCCC(C)N1CCCNC(=O)c1cc2c(s1)-c1ccccc1OC2 (centres undefined),69.9
CCc1cc2c(=O)n(CC(C)C)cnc2s1,-100.7*
CCn1nnc(NC(=O)c2ccc(-c3ccc(Cl)cc3)o2)n1,-63.9*
O=C(Nc1ncc(Cc2ccc(SC(F)F)cc2)s1)c1ccccc1,67.7
CC(C)C[C@@H](CSc1ccc(Br)cc1)N1CCN(C)CCC1=O,-140.9*
Cc1ccc(NC(=O)c2ccco2)c([N+](=O)[O-])c1,-197.3*
CC1(C(=O)OCC(=O)Nc2ccccc2)CC1(Cl)Cl (centres undefined),-68.6*
CC(=O)N1N=C(c2ccc(C)cc2)CC1c1ccco1 (centres undefined),-97.7*
